Screening results as filed in PubChem.
LMNA splice mod: changes lamin A minigene splicing in HeLa cells | hit rate 0.01% among 200,000 | HeLa LMNA splicing GFP/RFP minigene ratio, 48 h | Potency, µM (top dose mostly 46.1 µM), for the others: at the highest dose ratio change, negative = inhibition, actives largely listed as inhibitors; active = well fitted inhibition curve with a large enough effect in the signal ratio, with a control signal flat, not every such curve was filed as active; inconclusive = small, poorly fitted or top-dose-only effect, or effect the other way, or a change in a side signal; the % refers to the signal ratio; note: potency is the fitted concentration of half-maximal effect; % is set by controls: 0 for no effect and ±100 for the full control effect
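S3 HeLa stable clones carrying a lamin A-EGFP splicing minigene plus DsRed2 were seeded at 600 cells/well in Opti-MEM with 2% FBS, pin-dosed and incubated 48 h at 37°C. Acumen cytometry (488 nm) gave the GFP/RFP total-intensity ratio.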
IMPase cell inh: membrane-permeable compound that blocks inositol monophosphatase. CHO-M1 cells, IP1 accumulation, HTRF TR-FRET ratio. inhibition (IP1 accumulation), % at 46.1 µM. 120,000 tested, under 10 active; active = well fitted curve in the direction sought with a large enough effect in the signal ratio, not every such curve was filed as active; inconclusive = small, poorly fitted or top-dose-only effect, or a change in a side signal; inactive = no such curve, though single readings can be large or run the other way; the % refers to the signal ratio;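 note: cells stimulated with carbachol in lithium chloride buffer; plate controls were DMSO basal wells for no effect and reference inhibitor wells for full effect; higher means more IMPase inhibition seen as more IP1 and lower FRET ratio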
Target sequence (P97697 whole entry, looked up): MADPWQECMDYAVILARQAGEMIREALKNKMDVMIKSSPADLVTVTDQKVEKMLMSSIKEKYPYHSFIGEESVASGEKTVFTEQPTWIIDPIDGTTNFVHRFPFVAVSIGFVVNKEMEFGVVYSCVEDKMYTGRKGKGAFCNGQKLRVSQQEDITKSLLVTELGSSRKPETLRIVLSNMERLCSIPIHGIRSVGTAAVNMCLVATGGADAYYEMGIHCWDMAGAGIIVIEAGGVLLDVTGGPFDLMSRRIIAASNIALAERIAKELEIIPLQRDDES
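Seeded CHO-M1 cells were dosed with compound at up to 46 uM, stimulated with carbachol for 30 min, then lysed in IP-One detection reagents. Higher IP1 lowers the TR-FRET signal.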
NPSR antagonist: neuropeptide S receptor (human) antagonism, cAMP; CHO-NPSR cells, cAMP TR-FRET, antagonist mode; Potency, µM (doses to about 38.3 µM), inactives show at the highest dose activity change, negative = inhibition, usual class: inhibitors; hit rate 1% among 220,000; note: potency is the fitted concentration of half-maximal effect; % is set by controls: 0 for no effect and ±100 for the full control effect; nearly all actives have a fitted effect of over 50% in size
Target sequence (Q6W5P4 whole entry, looked up): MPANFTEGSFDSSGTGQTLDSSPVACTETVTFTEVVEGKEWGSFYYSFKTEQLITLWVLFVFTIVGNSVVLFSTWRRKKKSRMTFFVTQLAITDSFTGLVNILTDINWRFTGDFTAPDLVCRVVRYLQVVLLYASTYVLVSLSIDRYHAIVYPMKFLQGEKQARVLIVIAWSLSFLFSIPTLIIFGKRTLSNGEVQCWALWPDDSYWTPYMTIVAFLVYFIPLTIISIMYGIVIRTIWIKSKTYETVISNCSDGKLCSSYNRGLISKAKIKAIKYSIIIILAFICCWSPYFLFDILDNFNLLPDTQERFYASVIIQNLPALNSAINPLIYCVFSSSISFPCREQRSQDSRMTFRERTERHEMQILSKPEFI
HTT ATP protect: protects HTT-Q103 PC12 cells, measured by ATP. hit rate 0.14% among 230,000. Potency, µM (highest dose often 56.4 µM), inactives show cytoprotection (ATP increase), usual class: activators. AID 1471. PC12 HTT-Q103 induced, cytoprotection, ATP luminescence, 40 h; note: potency is the fitted concentration of half-maximal effect; % of control where 0% means no effect; nearly all actives have a fitted effect of over 45% in size
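Compounds were screened for protection of PC12 cells against cell death after tebufenozide induction (100 nM final) of mutant Huntingtin exon 1 (Q103) fused to GFP.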
IMPase Li cell: membrane-permeable IMPase blocker, potentiated with lithium; CHO-M1 cells, IP1 TR-FRET (IP-One), carbachol + lithium; Potency, µM (doses to about 59.4 µM), for the others: at the top dose activity, negative = IMPase inhibition, usual class: inhibitors; hit rate 0.35% among 210,000; AID 1457;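 note: IP1 builds up when IMPase is blocked and the TR-FRET signal falls; potency is the fitted concentration of half-maximal effect; plate controls were basal vehicle for no effect and high inhibitor control for full effect; nearly all actives have a fitted effect of over 50% in size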
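CHO cells stably expressing M1 receptor (2000/well, cultured 16–30 h) treated 30 min at 37C with compound plus low lithium. Cytosolic IP1 by TR-FRET (665/620 ratio and 620 channel) after 10 min lysis; AC50 by Hill fit.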
HTT aggregate: mutant huntingtin aggregation inhibition | Potency, µM (highest dose often 46.1 µM), for inactives: at the highest dose activity change, negative = inhibition, actives largely listed as inhibitors | PC12 HttQ103-GFP aggregates, Acumen cytometry, 40 h | hit rate 1.1% among 220,000; note: potency is the fitted concentration of half-maximal effect; % is set by controls: 0 for no effect and ±100 for the full control effect; nearly all actives have a fitted effect of over 60% in size
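Steps: seed 1500 PC12 HTTQ103-GFP cells/well; add tebufenozide, 100 nM final; add compound titration; add ATPLite reagent; quantify GFP aggregates by laser scanning cytometry.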
Starred values were filed as active, the others as inactive; ! = repeats disagree; [ ] = remark or other dose. In the library only some 1.6% were active in any assay of this set; here they are far more common. Unless noted, calls come from the whole dose curve; as a rule, active = well fitted curve in the direction sought with a large enough effect; inconclusive = small, poorly fitted or top-dose-only effect, or another doubt; inactive = no such curve, though single readings can be large; an effect the other way counts as inactive or inconclusive.

For Cc1nc(-c2ccc(Br)cc2)ccc1C(=O)O the results were LMNA splice mod 2%, NPSR antagonist -17%, IMPase Li cell 8.9µM* and HTT aggregate 4%.
Screening COc1ccc(N2CC(O)=C(c3nc4ccccc4s3)C2=N)cc1 returned LMNA splice mod -1%, IMPase cell inh 9, NPSR antagonist -13%[46.1 µM], HTT ATP protect -6%, IMPase Li cell 14µM* and HTT aggregate 6%.
`CCC(C)Oc1ccc(/C=C/c2[nH]c(=O)[nH]c(=O)c2[N+](=O)[O-])cc1OC` (stereo not given) gave NPSR antagonist -23%, HTT ATP protect -9%, IMPase Li cell -9% and HTT aggregate 19%.
Screening CCOc1ccc2nc(SCC(=O)N3CCCCCC3)c(C#N)cc2c1 returned LMNA splice mod -7%, IMPase cell inh 4, NPSR antagonist inconclusive, HTT ATP protect -32%, IMPase Li cell 0%[38.3 µM] and HTT aggregate -1%.
For NCCSCCC(=O)O the results were HTT ATP protect -15%[10 µM] and IMPase Li cell -2%.
Screening Oc1ccc(C=Nc2ccc(N3CCOCC3)cc2)c(O)c1 returned LMNA splice mod -4%, IMPase cell inh 5, NPSR antagonist -18%[46.1 µM], HTT ATP protect -21%, IMPase Li cell 24%[38.3 µM] and HTT aggregate 29%.
C=C(C)CN(CC#N)CC(=C)C was read as HTT ATP protect -9%[10 µM] and IMPase Li cell 3%.
Screening CC(C)c1ccc(S(=O)(=O)c2cc3cc(Br)ccc3oc2=O)cc1 returned LMNA splice mod inconclusive, IMPase cell inh 5, NPSR antagonist -52%, HTT ATP protect -25%[10 µM], IMPase Li cell 14µM* and HTT aggregate 8%.
Cc1ccc(CNC(=O)[C@H](C)[C@H]2C[C@]2(C)[C@H](NC(=O)OCc2ccccc2)c2ccccc2)c(F)c1F was read as HTT ATP protect 22% and IMPase Li cell 8%.
For C[N+]1(C)CCO[C@](O)(c2ccccc2)C1 the results were HTT ATP protect 4%[10 µM] and IMPase Li cell 4%.
Screening Cc1noc(C)c1-c1ccc2ncnc(NCCN3CCOCC3)c2c1 returned LMNA splice mod 10µM*, HTT ATP protect -41% and IMPase Li cell 4%.
For C/C=C1\C(=O)C[C@H]2[C@@H]3CCC4=CC(=O)CC[C@]4(C)[C@H]3CC[C@]12C the results were HTT ATP protect 24% and IMPase Li cell 18%.
`CCOC(=O)c1c(-c2cccs2)csc1NC(=O)CCCC(=O)O` gave LMNA splice mod 10%[0.0737 µM], IMPase cell inh inconclusive, NPSR antagonist -12%[46.1 µM], HTT ATP protect -2%, IMPase Li cell 10µM* and HTT aggregate 7%.
For COc1ccc2cc3c(N)nn(C(=O)c4ccc(F)cc4)c3nc2c1 the results were NPSR antagonist -22%, HTT ATP protect -10%[10 µM] and HTT aggregate 2.8µM*.
`CC(=O)c1ccc(N2CCN(C(=S)Nc3ccc(Oc4ccccc4)cc3)CC2)cc1` gave LMNA splice mod inconclusive, NPSR antagonist -19%, HTT ATP protect -54%, IMPase Li cell 22% and HTT aggregate 13µM*.
Screening Cc1ccc(-c2nc3ccccc3o2)cc1NC(=S)NC(=O)/C=C/c1ccco1 returned LMNA splice mod 5%, IMPase cell inh 2, NPSR antagonist -20%[46.1 µM], HTT ATP protect -41%, IMPase Li cell 1%[38.3 µM] and HTT aggregate 30%.
CCN(CC)S(=O)(=O)c1ccc(C(=O)Nc2nnc(CSC)o2)cc1 was read as LMNA splice mod -16%[46 µM], NPSR antagonist -1%, HTT ATP protect -8%, IMPase Li cell -8% and HTT aggregate inconclusive.
COC(=O)C1(C(=O)OC)C[C@H]2CON=C2[C@H]1c1ccccc1 was read as HTT ATP protect -24% and IMPase Li cell 9%.
CCCNC(=O)OC[C@H]1O[C@@H](CCO/N=C\[C@@H](NS(=O)(=O)c2ccc(C)cc2)[C@H](C)/C=C\CC(=O)OC)C=C[C@@H]1Oc1ccc(OC)cc1 was read as HTT ATP protect 0%[10 µM].
CCCC1(c2ccccc2)NC(=O)N(CC(=O)Nc2sc(-c3ccccc3)cc2C(=O)OCC)C1=O (stereo not given) was read as LMNA splice mod 4%, IMPase cell inh inconclusive, NPSR antagonist inconclusive, HTT ATP protect -50%, IMPase Li cell 2.8µM* and HTT aggregate inconclusive.
For O=C1CCC(=O)N1c1nc2n(n1)C(c1ccccc1)C=C(c1ccc(Br)cc1)N2 (stereo not given) the results were LMNA splice mod 0%, IMPase cell inh -17, NPSR antagonist 9%[46.1 µM], HTT ATP protect -13%, IMPase Li cell 11µM* and HTT aggregate -17%.
Cn1c(N)nc2c(nc(OCc3ccccc3)n2[C@@H]2O[C@H](CO)[C@@H](O)[C@@H]2O)c1=O was read as HTT ATP protect 11%[10 µM] and IMPase Li cell 5%.
`COc1ccc(-c2c[n+](CC(=O)c3cccs3)c3n2CCC3)cc1` gave NPSR antagonist 2%, HTT ATP protect 15%[10 µM] and HTT aggregate -17%[9.22 µM].
For COc1cccc(N2CCN(c3ncnc4c3[nH]c3ccccc34)CC2C)c1 (stereo not given) the results were LMNA splice mod inconclusive, IMPase cell inh 7, NPSR antagonist 10µM*, HTT ATP protect -8%[10 µM], IMPase Li cell 10% and HTT aggregate 11µM*.
Screening COc1ccc(C2=CC(c3ccc(F)cc3)n3nnnc3N2)cc1 (stereo not given) returned LMNA splice mod -11%, IMPase cell inh 6, NPSR antagonist -11%[46.1 µM], HTT ATP protect -24%, IMPase Li cell -7%[38.3 µM] and HTT aggregate 8%.
Screening COc1ccc(-n2c(C)nc3c(cnn3-c3ccc(C)cc3)c2=O)cc1 returned LMNA splice mod 14%[9.22 µM], NPSR antagonist 1%, HTT ATP protect -39%, IMPase Li cell 4% and HTT aggregate -26%.
For CCOC(=O)c1sc(NC(=O)CSc2nc3c(cc2C#N)CCCCC3)c(C#N)c1C the results were LMNA splice mod 8%, IMPase cell inh inconclusive, NPSR antagonist inconclusive, HTT ATP protect -25%, IMPase Li cell inconclusive and HTT aggregate 5.6µM*.
Screening NC(=O)[C@@H]1CCCN1C(=O)[C@H](Cc1cnc[nH]1)NC(=O)[C@@H]1CCC(=O)N1 returned LMNA splice mod inconclusive, HTT ATP protect -7% and HTT aggregate 19%.
